Experimental data: PubChem BioAssay
Calls of active or inactive are those of the source.

Assays:
[1] = system: Plasmodium falciparum Sir2 (PF13_0152, Sir2A); test: pfSir2 binders on small-molecule microarrays, primary screen, biochemical, small-molecule microarray, 635 nm fluorescence (AID 1098); conditions: small-molecule microarray binding, fluorescence 635 nm; higher = more signal;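 also: score merges spot fluorescence intensity with its signal-to-noise ratio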
[2] = small-molecule microarray binders of probe aDKK1, primary screen, biochemical, biotinylated probe, 635/667 nm fluorescence (AID 1099); conditions: higher = more signal;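 also: score merges 667nm spot fluorescence with signal to noise across triplicate slides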
[3] = small-molecule microarray binders of probe aCHRDL2, primary screen, biochemical, biotinylated probe, 635/667 nm fluorescence (AID 1100); conditions: higher = more signal
[4] = splicing luciferase reporter signal modulators, primary screen, spliceosome inhibition project, cell-based, HEK293, splice +/- reporter (AID 1101); conditions: luminescence, 24 h, higher = more signal, called active from +8 up or from −8 down;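 also: HEK293 cells carrying a splicing-competent luciferase reporter gene; test concentration not given here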
[5] = biological target: Fibroblast growth factor 10 (Homo sapiens) (UniProt O15520); test: FGF10 binders on small-molecule microarrays, primary screen, biochemical, small-molecule microarray, 635 nm fluorescence (AID 1102); conditions: FGF10 binding, fluorescence 635 nm, higher = more signal
Sequence of Fibroblast growth factor 10 (Homo sapiens) (O15520 whole entry, looked up): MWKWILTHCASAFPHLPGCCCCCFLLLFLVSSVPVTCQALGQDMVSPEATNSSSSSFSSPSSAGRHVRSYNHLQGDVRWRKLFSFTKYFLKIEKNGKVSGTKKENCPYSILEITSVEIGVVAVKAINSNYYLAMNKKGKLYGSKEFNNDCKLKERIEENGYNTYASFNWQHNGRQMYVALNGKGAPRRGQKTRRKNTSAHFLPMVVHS

[6] = system: glycogen synthase kinase-3 (GSK3A per assay name; protocol says GSK3B); test: GSK3 binders on small-molecule microarrays, primary screen, biochemical, small-molecule microarray, 635 nm fluorescence, GSK3A (AID 1103); conditions: small-molecule microarray binding, fluorescence 635 nm; higher = more signal; also: the record names both GSK3A and GSK3B
[7] = biological target: Epidermal growth factor receptor (Homo sapiens) (UniProt P00533); test: EGFR binders on small-molecule microarrays, primary screen, biochemical, small-molecule microarray, 635 nm fluorescence (AID 1104); conditions: EGFR binding, higher = more signal;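 also: score merges 667 nm emission intensity with spot signal to noise over triplicate slides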
Sequence of Epidermal growth factor receptor (Homo sapiens) (P00533 whole entry, looked up): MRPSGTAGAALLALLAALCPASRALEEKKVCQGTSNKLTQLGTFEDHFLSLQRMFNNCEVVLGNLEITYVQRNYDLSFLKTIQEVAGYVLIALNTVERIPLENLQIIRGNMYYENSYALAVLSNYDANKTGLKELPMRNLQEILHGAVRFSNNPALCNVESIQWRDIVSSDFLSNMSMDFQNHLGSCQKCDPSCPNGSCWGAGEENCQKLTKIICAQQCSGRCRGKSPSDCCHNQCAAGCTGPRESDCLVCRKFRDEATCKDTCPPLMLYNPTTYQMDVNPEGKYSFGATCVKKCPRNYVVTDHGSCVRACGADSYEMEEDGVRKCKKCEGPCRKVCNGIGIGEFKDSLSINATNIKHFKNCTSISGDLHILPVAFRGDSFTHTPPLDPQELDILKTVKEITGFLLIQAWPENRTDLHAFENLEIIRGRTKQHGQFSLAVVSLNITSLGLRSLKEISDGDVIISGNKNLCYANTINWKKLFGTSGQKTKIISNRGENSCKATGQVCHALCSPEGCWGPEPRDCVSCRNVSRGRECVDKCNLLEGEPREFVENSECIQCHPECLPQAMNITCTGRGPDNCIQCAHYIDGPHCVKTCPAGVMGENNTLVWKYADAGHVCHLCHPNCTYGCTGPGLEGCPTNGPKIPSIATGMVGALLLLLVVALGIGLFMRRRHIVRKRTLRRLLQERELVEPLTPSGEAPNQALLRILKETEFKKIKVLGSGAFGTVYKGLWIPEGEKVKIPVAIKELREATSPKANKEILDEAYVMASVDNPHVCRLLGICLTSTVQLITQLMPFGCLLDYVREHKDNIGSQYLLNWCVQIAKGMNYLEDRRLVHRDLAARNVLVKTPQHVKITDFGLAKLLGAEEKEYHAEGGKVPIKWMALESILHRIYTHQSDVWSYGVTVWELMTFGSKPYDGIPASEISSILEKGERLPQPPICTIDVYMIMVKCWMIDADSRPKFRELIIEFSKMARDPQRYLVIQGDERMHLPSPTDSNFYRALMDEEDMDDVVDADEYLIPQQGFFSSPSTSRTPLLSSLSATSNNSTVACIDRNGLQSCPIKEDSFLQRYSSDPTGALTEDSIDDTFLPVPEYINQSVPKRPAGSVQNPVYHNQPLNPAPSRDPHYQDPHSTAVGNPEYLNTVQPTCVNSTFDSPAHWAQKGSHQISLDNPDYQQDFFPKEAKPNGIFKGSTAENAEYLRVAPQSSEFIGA

[8] = biological target: Follistatin-related protein 3 (Homo sapiens) (UniProt O95633); test: FSTL3 binders on small-molecule microarrays, primary screen, biochemical, small-molecule microarray, 635 nm fluorescence (AID 1105); conditions: FSTL3 binding, higher = more signal;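 also: score merges emission near 667 nm and signal to noise per printed spot across three slides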
Sequence of Follistatin-related protein 3 (Homo sapiens) (O95633 whole entry, looked up): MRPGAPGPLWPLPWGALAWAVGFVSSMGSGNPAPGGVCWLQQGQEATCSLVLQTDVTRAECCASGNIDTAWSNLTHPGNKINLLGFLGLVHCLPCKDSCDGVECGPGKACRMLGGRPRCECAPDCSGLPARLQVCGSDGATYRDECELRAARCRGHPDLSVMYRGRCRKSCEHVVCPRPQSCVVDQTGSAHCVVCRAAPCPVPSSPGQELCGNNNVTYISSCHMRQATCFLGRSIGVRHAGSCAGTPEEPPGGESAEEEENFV

[9] = biological target: Dickkopf-related protein 1 (Homo sapiens) (UniProt O94907); test: DKK1 binders on small-molecule microarrays, primary screen, biochemical, small-molecule microarray, 635 nm fluorescence scan (AID 1106); conditions: DKK1 binding, higher = more signal;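 also: score merges emission near 667 nm with signal to noise over three replicate slides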
Sequence of Dickkopf-related protein 1 (Homo sapiens) (O94907 whole entry, looked up): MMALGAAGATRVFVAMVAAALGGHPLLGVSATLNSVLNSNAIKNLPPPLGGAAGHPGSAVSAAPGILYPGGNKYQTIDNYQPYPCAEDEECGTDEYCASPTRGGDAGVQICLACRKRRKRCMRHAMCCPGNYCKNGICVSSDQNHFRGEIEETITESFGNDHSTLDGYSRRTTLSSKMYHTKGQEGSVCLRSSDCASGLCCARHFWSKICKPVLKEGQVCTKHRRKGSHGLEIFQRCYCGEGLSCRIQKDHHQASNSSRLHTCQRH

[10] = system: Inhibin beta A chain (activin A); test: INHBA (activin A) binders on microarrays, primary screen, biochemical, small-molecule microarray, 635 nm fluorescence scan (AID 1107); conditions: small-molecule microarray binding, higher = more signal;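 also: mouse activin A protein probed at 4.33 µg/mL on printed slides; score merges bound-protein fluorescence near 667 nm with spot signal-to-noise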
[11] = system: Human papillomavirus type 1a protein E7 (residues 44-93); test: HPV1a E7 fragment binders on microarrays, primary screen, biochemical, small-molecule microarray, residues 44-93, 635 nm fluorescence (AID 1108); conditions: small-molecule microarray binding, fluorescence 635 nm; higher = more signal;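 also: E7 fragment applied at 1 µg/mL in TBST for 1 h at 4 C; score combines spot fluorescence with its signal to noise ratio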
[12] = modulators of HCV replicon luciferase signal, primary screen, HCV replication inhibitor project, Huh7 cells, luciferase reporter (AID 1109); conditions: 48 h, higher = more signal;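 also: huh7 hepatoma cells harbouring a luciferase neomycin HCV replicon reporter; luciferase luminescence as measure of HCV replicon replication; test concentration not given here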
[13] = biological target: Left-right determination factor 2 (Homo sapiens) (UniProt O00292); test: LEFTY2 binders on small-molecule microarrays, primary screen, biochemical, small-molecule microarray, 635 nm fluorescence scan (AID 1110); conditions: LEFTY2 binding, higher = more signal
Sequence of Left-right determination factor 2 (Homo sapiens) (O00292 whole entry, looked up): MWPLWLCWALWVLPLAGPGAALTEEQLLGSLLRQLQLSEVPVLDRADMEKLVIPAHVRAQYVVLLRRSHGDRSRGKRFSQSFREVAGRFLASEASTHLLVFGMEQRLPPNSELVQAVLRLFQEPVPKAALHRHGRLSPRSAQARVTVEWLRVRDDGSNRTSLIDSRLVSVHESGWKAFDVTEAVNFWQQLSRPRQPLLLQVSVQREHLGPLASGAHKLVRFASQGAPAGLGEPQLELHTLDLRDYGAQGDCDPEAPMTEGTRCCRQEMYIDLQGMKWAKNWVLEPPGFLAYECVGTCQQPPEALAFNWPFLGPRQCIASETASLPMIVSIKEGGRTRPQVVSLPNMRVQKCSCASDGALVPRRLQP

[14] = biological target: Calmodulin-1 (Homo sapiens) (UniProt P0DP23); test: CALM1 binders on microarrays, EGTA buffer, profiling panel, biochemical, small-molecule microarray, Cy5-labelled CALM1 (AID 1111); conditions: Cy5-CALM1 binding fluorescence, higher = more signal;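 also: labelled calmodulin applied in Tris saline Tween buffer holding calcium plus EGTA and DTT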
[15] = biological target: Calmodulin-1 (Homo sapiens) (UniProt P0DP23); test: calcium-bound CALM1 binders on microarrays, profiling panel, artefact control for SMM control-protein annotation, biochemical, small-molecule microarray, Cy5-labelled CALM1, plus calcium (AID 1112); conditions: Cy5-CALM1 binding fluorescence, higher = more signal;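 also: score merges spot fluorescence with signal to noise from triplicate slides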
[16] = small-molecule microarray binders of probe aWnt5a, primary screen, biochemical, biotinylated probe, 635/667 nm fluorescence (AID 1113); conditions: higher = more signal;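 also: score merges 667 nm fluorescence intensity with signal-to-noise per printed feature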
[17] = small-molecule microarray binders of probe aShh, primary screen, biochemical, biotinylated probe, 635/667 nm fluorescence (AID 1114); conditions: higher = more signal;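 also: probe is biotin-labelled aShh protein from a stem cell growth factor screen; measures binding of labelled protein to compounds printed on the slide; score merges feature fluorescence at 667 nm with signal-to-noise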
[18] = small-molecule microarray binders of probe aNog, primary screen, biochemical, biotinylated probe, 635/667 nm fluorescence (AID 1115); conditions: higher = more signal;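 also: probe is biotinylated aNog protein used at 0.15 µg/mL for 1 h at 4 C; z-score combines 667 nm fluorescence of each spot with its signal to noise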
[19] = biological target: Torsin-1A-interacting protein 1 (Homo sapiens) (UniProt Q5JTV8); test: LAP1 binders from COS7 cell lysate, primary screen, small-molecule microarray, 635/667 nm fluorescence (AID 1116); conditions: COS7-hLAP1 lysate binding, 635 nm fluorescence, higher = more signal
Sequence of Torsin-1A-interacting protein 1 (Homo sapiens) (Q5JTV8 whole entry, looked up): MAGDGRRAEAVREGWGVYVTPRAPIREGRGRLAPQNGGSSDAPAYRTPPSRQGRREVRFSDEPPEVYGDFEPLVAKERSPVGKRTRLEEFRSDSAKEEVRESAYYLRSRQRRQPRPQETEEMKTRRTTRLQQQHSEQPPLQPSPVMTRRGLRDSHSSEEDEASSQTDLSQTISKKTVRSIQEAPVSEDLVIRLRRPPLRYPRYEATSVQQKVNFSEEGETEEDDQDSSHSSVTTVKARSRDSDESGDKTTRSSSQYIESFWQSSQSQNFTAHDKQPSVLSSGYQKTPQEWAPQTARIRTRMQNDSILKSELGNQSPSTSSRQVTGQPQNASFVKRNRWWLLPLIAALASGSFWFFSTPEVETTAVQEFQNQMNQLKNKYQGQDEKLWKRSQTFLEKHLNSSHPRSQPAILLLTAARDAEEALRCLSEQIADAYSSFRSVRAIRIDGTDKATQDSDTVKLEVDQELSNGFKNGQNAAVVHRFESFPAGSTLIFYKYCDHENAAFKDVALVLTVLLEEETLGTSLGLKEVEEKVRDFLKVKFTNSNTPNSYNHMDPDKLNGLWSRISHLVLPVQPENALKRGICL

[20] = biological target: Alpha-bungarotoxin (Bungarus multicinctus) (UniProt P60615); test: alpha-bungarotoxin binders on microarray, profiling panel, artefact control for SMM control protein annotation, biochemical, small-molecule microarray, Alexa647 label, 635/667 nm fluorescence (AID 1117); conditions: alpha-BTX-A647 binding fluorescence, higher = more signal
Sequence of Alpha-bungarotoxin (Bungarus multicinctus) (P60615 whole entry, looked up): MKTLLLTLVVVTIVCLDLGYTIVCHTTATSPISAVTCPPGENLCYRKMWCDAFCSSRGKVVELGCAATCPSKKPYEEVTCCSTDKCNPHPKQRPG

SMILES	composite z-score [1]	composite z-score [2]	composite z-score [3]	z-score [4]	composite z-score [5]	composite z-score [6]	composite z-score [7]	composite z-score [8]	composite z-score [9]	composite z-score [10]	composite z-score [11]	z-score [12]	composite z-score [13]	composite z-score [14]	composite z-score [15]	composite z-score [16]	composite z-score [17]	composite z-score [18]	composite z-score [19]	composite z-score [20]
CC(C)NC(=O)[C@@H]1c2ccccc2C(=O)N(Cc2cc(F)cc(C(F)(F)F)c2)[C@H]1c1ccc(CO)cc1	1.51	0.478	0.94	-1.05 (inactive)	-0.535	-0.825	-0.979	-1.17	-0.833	-0.476	0.719	0.32	-0.556	0.343	0.916	-0.25	-0.321	0.27	0.0026	-0.948
Cc1ccc(S[C@]2(C(=O)NC3CC3)CC(=O)N(Cc3ccccc3C(F)(F)F)[C@@H]2c2ccc(CO)cc2I)cc1	1.64	0.913	1.1	-2.01 (inactive)	-0.28	-0.0828	-0.385	-0.292	-0.425	1.72	0.33	-1.55	-0.659	0.514	1.14	-0.124	0.188	0.568	0.955	0.0637
C#CCN1C(C(=O)OCC)OC[C@H]1c1ccccc1 (stereo not given in full)	0.312	0.461	-0.502	-0.577 (inactive)	0.388	-0.0229	0.421	0.901	0.428	-0.352	1.35	-0.354	0.677	-0.128	-0.605	-0.175	-0.167	-0.21	1.49	0.327
COc1ccc(C#Cc2ccc3c(c2)[C@]2(C(=O)N3)[C@H](c3ccc(O)cc3)N3[C@H](c4ccccc4)[C@H](c4ccccc4)OC(=O)[C@H]3[C@@H]2C(N)=O)cc1	0.348	-0.0576	0.698	6.64 (inactive)	-0.425	-0.381	-1.06	-1.08	-0.67	0.227	0.53	-1.68	-1.07	0.0315	1.03	-0.136	0.0735	0.482	-0.203	0.997
C=CCNC(=O)[C@@H]1[C@H]2C(=O)O[C@H](c3ccccc3)[C@H](c3ccccc3)N2[C@H](c2ccc(O)cc2)[C@@]12C(=O)N(C(=O)OCCOC)c1ccc(C#Cc3ccc(OC)cc3)cc12	1.12	0.51	-0.382	-1.16 (inactive)	0.793	1.3	0.541	0.62	1.12	-0.071	1.13	-1.77	0.638	1.75	0.185	-0.0368	-0.0011	0.315	1.13	0.579
C[N+](C)(C)CCCCNC(=O)[C@@H]1C[C@@H]2C(=O)NCC(=O)N2[C@@H]1c1cccc(OCCO)c1	0.594	-0.365	-0.211	-1.49 (inactive)	1.16	0.68	0.627	1.39	1.72	-0.0907	0.299	0.703	1.08	-0.189	-0.131	0.0519	0.0756	0.145	1.66	1.89
C=CC[C@]1(C(=O)N(C)C)N=C(c2ccc(OCCCO)cc2)O[C@H]1c1ccccc1CN=[N+]=[N-]	1.27	1.68	1.09	-0.0363 (inactive)	0.698	1.32	0.0528	0.513	0.328	1.43	0.923	-2.44	0.447	2.17	1.17	0.0324	-0.174	1.24	1.92	1.58
COCCCN1C(=O)[C@@]2(Cc3ccccc31)c1ccccc1C(=O)N(Cc1ccccc1Cl)[C@H]2c1ccc(CO)cc1	-0.482	0.337	0.775	-0.471 (inactive)	-0.129	-0.542	-0.406	-0.397	-0.685	1.04	-0.199	-0.326	-0.222	-0.217	-0.12	0.0044	-0.0066	0.206	0.167	-0.342
CC(C)C(=C=CC[C@@H](O)c1ccc(CO)o1)CCO	1.78	-0.2	-0.479	-0.493 (inactive)	0.9	0.367	-0.171	0.197	0.39	1.08	0.185	-0.744	0.0308	-0.108	-0.13	-0.178	-0.123	0.0954	0.42	0.205
COC(=O)C1=CC(c2ccc(CO)cc2)=CC(c2cccs2)N(C)C=C1C(=O)OC (stereo not given)	1.52	0.772	1.13	-1.77 (inactive)	-0.0489	-0.57	-0.407	0.409	-0.813	1.46	-0.526	-0.176	-0.76	1.36	0.774	-0.096	0.138	0.603	0.107	0.765
CCCCC(=C=CC[C@H](O)c1cccc(OCCO)c1)CCO	0.674	-0.0104	0.287	-0.261 (inactive)	0.0392	-0.558	-0.932	-0.764	-0.263	1.07	-0.397	-1.21	-0.497	-0.357	-0.0182	-0.0462	0.0639	0.0511	0.338	0.629
